Results published in PubChem BioAssay AID1626 (SRMLSC, 2009).
Screen size: about 220,000 compounds; about 2,000 (0.91%) were called active. Another 2% or so got no clear call; they are omitted. Rule as the data show it: inconclusive = inhibition above about 80% without an active follow-up result; inactive = below that; test concentration not stated here. The list is a sample of the results. Potency and affinity values are given separately.

Test: M. tuberculosis H37Rv growth inhibitors, H37Rv strain (AID 1626);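 also: bacteria incubated seven days before Alamar blue readout; 0% = bacteria only wells and 100% = bacteria with antibiotic wells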
Conditions: active compounds read high, concentration not given here

SMILES	inhibition
CCO[C@H]1OC(C(=O)N2CCOCC2)=C[C@@H](c2ccccc2)[C@@H]1CCCO	0.78% (inactive)
Cc1ccccc1OCCn1cc(C(=O)C(=O)N2CCOCC2)c2ccccc21	5.53% (inactive)
O=C(CO/N=C/c1ccccc1Cl)N1CCCc2ccccc21	4.05% (inactive)
COc1ccccc1N1CCN(C(=O)C(Sc2ccccc2)c2ccccc2)CC1 (stereo not drawn)	-2.82% (inactive)
CCOC(=O)c1csc(NC(=O)COc2ccc(Cl)cc2Cl)n1	-7.94% (inactive)
CCC(=O)NNC(=O)c1cc(COc2cc(Cl)cc(Cl)c2)on1	13.9% (inactive)
CC(=O)c1csc(COc2ccc(Cl)cc2)n1	-4.98% (inactive)
CCOC(=O)c1csc(COc2ccccc2Cl)n1	-4.66% (inactive)
CCOC(=O)c1sc(-c2ccc(C(F)(F)F)cc2)nc1O	-1.38% (inactive)
Cc1nc(-c2cc(-c3nc(-c4ccc(C(F)(F)F)cc4)no3)no2)cs1	7.08% (inactive)
CC(C)NC(=O)NNC(=O)c1cc(COc2cc(Cl)cc(Cl)c2)on1	-6.1% (inactive)
Cc1onc(C(=O)NN)c1-c1csc(COc2ccc(Cl)cc2)n1	-10.6% (inactive)
O=C(/C=C/c1ccccc1[N+](=O)[O-])N1CCN(c2ccccc2F)CC1	4.82% (inactive)
O=C(O)c1ccc(S(=O)(=O)N2CCC(c3nc(-c4ccccc4Cl)no3)CC2)cc1	-8.76% (inactive)
O=C(COC(=O)/C=C/c1ccc(Br)o1)Nc1ccccc1F	8.52% (inactive)
Cc1ccc(C2=NC(=O)/C(=C/c3cc(O)c(O)c(Br)c3)S2)cc1	-2.49% (inactive)
Cn1ncc2c(NCc3cccc(C(F)(F)F)c3)c(C(=O)O)cnc21	-1.6% (inactive)
CCN(CC)C1CCN(C(=O)CCc2nnc(CCCCc3ccccc3)o2)C1 (stereo not drawn)	-6.99% (inactive)
Cc1csc2c(N3CCN(C(=O)c4ccc(C(C)(C)C)cc4)CC3)ncnc12	5.47% (inactive)
CCCC(=O)Nc1cc(-c2nn(C)c(=O)c3ccccc23)ccc1N1CCOCC1	-6.76% (inactive)
CCCn1c(N)c(C(=O)CN2CCc3ccccc3C2)c(=O)n(C)c1=O	0.315% (inactive)
CC(=O)Nc1ccc(OCC(O)Cn2c(C)nc3ccccc32)cc1 (stereo not drawn)	5.23% (inactive)
O=C(OC1CCCCC1=O)c1cc(Cl)ccc1[N+](=O)[O-] (stereo not drawn)	-3.33% (inactive)
Cc1ccc(NC2(c3nnnn3-c3c(C)cccc3C)CCCCC2)cc1	16.4% (inactive)

SMILES	inhibition
CC(=O)c1csc(COc2ccccc2)n1	-10.3% (inactive)
CCOC(=O)c1csc(COc2ccc(OC)cc2)n1	-4.8% (inactive)
Cc1cccc2nc(CSc3nnc(N)s3)cn12	0.64% (inactive)
Cc1ccc(C(=O)N/C(=C/c2ccc(-c3ccc(Br)cc3)o2)C(=O)NC2CCS(=O)(=O)C2)cc1 (stereo not drawn)	2.02% (inactive)
CCNc1ccc(C(=O)OCC)cc1NC(=O)c1cc(S(=O)(=O)N2CCOCC2)ccc1C	0.89% (inactive)
O=C(CN1CC(=O)Oc2ccccc21)NCc1ccco1	0.53% (inactive)
CCc1cc(-c2n[nH]c(C)c2-c2nc(C)cs2)c(O)cc1OC	4.46% (inactive)
Cc1nn(Cc2ccccc2)c(Cl)c1C(=O)NC1CCCc2ccccc21 (stereo not drawn)	12.6% (inactive)
CCCNC(=O)C1CC(=O)N(c2ccc(OCC(=O)Nc3cc(C)cc(C)c3)cc2)C1 (stereo not drawn)	-2.31% (inactive)
O=[N+]([O-])/C=C/c1c(OCc2ccccc2)ccc2ccccc12	42% (inactive)
CCOC(=O)COc1ccccc1/C=C\[N+](=O)[O-]	11.3% (inactive)
O=C(CSc1nnc(Cc2cc(=O)[nH]c(=O)[nH]2)n1-c1ccc(Cl)cc1)NC1CCCC1	-1.17% (inactive)
COc1ccc(OC)c(C2C=C(c3ccc(C)c(C)c3)Nc3nnnn32)c1 (stereo not drawn)	6.69% (inactive)
COc1cccc(C2=CC(c3ccc(OC)c(OC)c3OC)n3nnnc3N2)c1 (stereo not drawn)	-9.14% (inactive)
COc1ccc(C(=O)N(C)C2CCN(C)CC2)cc1S(=O)(=O)Nc1cc(Cl)ccc1Cl	-15.1% (inactive)
Cc1nc(=S)c2c([nH]1)-c1ccccc1CC21CCCCC1	6.17% (inactive)
Cn1c(/C=N/O)nc2ccccc21	-6.75% (inactive)
Cc1ccc(C(=O)N/N=C/c2nc3ccccc3n2C)cc1	62.7% (inactive)
Cc1ccc2cc(/C=N/NC(=O)c3ccccc3[N+](=O)[O-])c(Cl)nc2c1	-0.86% (inactive)
Cc1nn(CC(=O)Nc2ccccn2)c(C)c1[N+](=O)[O-]	-1.31% (inactive)
COc1cccc(C(=O)NCc2cccnc2)c1	-9.43% (inactive)
Cc1ccc(NC(=O)COc2ccc(/C=C3/SC(=Nc4ccccc4)N(Cc4cccnc4)C3=O)cc2)cc1	2.56% (inactive)
CN1C(=O)/C(=C/c2ccccc2Cl)Sc2ccc(C(=O)NCc3cccnc3)cc21	34.2% (inactive)
CCOc1cc(/C=C2/SC(=Nc3ccccc3)N(Cc3cccnc3)C2=O)ccc1OCC#N	-1.44% (inactive)

SMILES	inhibition
COc1ccc(C(=O)NCc2cccnc2)cc1OC	-4.7% (inactive)
CCOc1ccc(/C=C2/Sc3ccc(C(=O)N4CCN(C(=O)c5ccco5)CC4)cc3N(C)C2=O)cc1OC	-1.76% (inactive)
COc1ccc(N(C(=O)Nc2ccc(Cl)cc2)C2=NCCC2)cc1	-4.11% (inactive)
CCCN(CCC)CCCNC(=S)Nc1ccc2nc(N3CCN(C)CC3)cc(C)c2c1	-1.09% (inactive)
CCN(CC)C(NC(=O)Cc1ccccc1)C(Cl)(Cl)Cl (stereo not drawn)	-7.35% (inactive)
c1ccc(-c2nc3ccccc3[nH]2)nc1	-3.79% (inactive)
O=c1[nH]c(-c2ccccc2)nc2sc(-c3ccccc3)cc12	0.66% (inactive)
O=c1[nH]c(-c2cccnc2)nc2sc(-c3ccccc3)cc12	6.5% (inactive)
c1ccc(-c2nc3cc4ccccc4cc3[nH]2)nc1	-3.91% (inactive)
O=c1[nH]c(-c2ccccn2)cc2ccccc12	-4.45% (inactive)
O=c1[nH]c(-c2ccncc2)nc2ccccc12	-5.72% (inactive)
Cc1sc2nc(-c3ccncc3)[nH]c(=O)c2c1-c1ccccc1	-3.4% (inactive)
Cc1sc2nc(-c3ccccc3)[nH]c(=O)c2c1-c1ccccc1	-4.26% (inactive)
O=[N+]([O-])c1cc(C(F)(F)F)ccc1NCCCN1CCOCC1	7.61% (inactive)
COc1cc(C(=O)Nc2cc(C)cc(C)c2)c(-n2cnnn2)cc1OC	5.79% (inactive)
CCC(C)OC(=O)C1=C(C)O[C@]23OC(N)=C(C#N)[C@]12C(=O)c1ccccc13 (stereo partly drawn)	3.72% (inactive)
Clc1ccc(-c2ccn[nH]2)cc1	58.5% (inactive)
COC(=O)c1ccc(NS(=O)(=O)c2ccc3c(c2)oc(=O)n3C)cc1	-7.58% (inactive)
CCOC(=O)C1CCN(c2nc(C)cc(C)c2C#N)CC1	2.49% (inactive)
Cc1cc(C)nc(SC2=CS(=O)(=O)c3ccccc32)n1	3.84% (inactive)
Cn1c(SC2=CS(=O)(=O)c3ccccc32)nc2ccccc21	54.9% (inactive)
CCOC(=O)c1sc(NC(=O)CSc2nncn2C)nc1C	4.68% (inactive)
O=C(c1ccc(N2C(=O)C3C4c5ccccc5C(c5ccccc54)C3C2=O)cc1)N1CCOCC1 (stereo not drawn)	-4.29% (inactive)
COC(=O)c1sc(OC)cc1OCc1ccc(C)cc1	-1.7% (inactive)

SMILES	inhibition
CCC(NC(=O)c1ccc([N+](=O)[O-])cc1[N+](=O)[O-])c1ccccc1 (stereo not drawn)	-5.13% (inactive)
COc1ccccc1NC(=O)c1ccc([N+](=O)[O-])cc1[N+](=O)[O-]	3.09% (inactive)
O=C(NCCCn1ccnc1)c1cn(-c2ccccc2)nc1-c1ccc(F)cc1	4.17% (inactive)
N#C/C(=C\c1ccc([N+](=O)[O-])cc1)C(=O)NCCCn1ccnc1	3.27% (inactive)
CCSc1ccc(-c2nn(-c3ccccc3)cc2/C=C(/C#N)C(=O)NCCCOC)cc1	-5.12% (inactive)
CCCSc1ccc(-c2nn(-c3ccccc3)cc2/C=C(/C#N)C(=O)NCCCOC)cc1	-7.18% (inactive)
CSCCC(NS(=O)(=O)c1ccc(Cl)cc1)C(=O)OCC(=O)c1c(C)[nH]c2ccccc12 (stereo not drawn)	-2.72% (inactive)
C/C=C(\C)C(=O)N1CC2(CC(c3cccc(NC(=O)CC(c4ccccc4)c4ccccc4)c3)=NO2)C[C@H]1C(N)=O (stereo partly drawn)	4.13% (inactive)
COc1ccccc1C(=O)C1CCCN(C(=O)CCC(=O)c2ccccc2)C1 (stereo not drawn)	4.79% (inactive)
O=C(CNc1cccc2ccccc12)N/N=C/C=C/c1ccco1	-2.95% (inactive)
CCOC(=O)c1c(C)n(-c2ccc(C)cc2)c2ccc(OCC(O)CNCC3CCCO3)cc12 (stereo not drawn)	0.55% (inactive)
CCOC(=O)c1c(C)n(-c2ccc(C)cc2)c2ccc(OCC(O)CN3CCN(C)CC3)cc12 (stereo not drawn)	-2.8% (inactive)
Cc1cccc(N(C(=O)C(F)(F)F)C(C(=O)NC2CCCCC2)c2cccs2)c1 (stereo not drawn)	-0.05% (inactive)
Cc1cccc(NC(=O)/C=C/c2cccs2)n1	-10.1% (inactive)
O=C(/C=C/c1cccs1)Nc1nccs1	-4.27% (inactive)
Cc1ccc(-c2csc(NC(=O)/C=C/c3cccs3)n2)cc1C	51.8% (inactive)
O=C(/C=C/c1cccs1)Nc1nc(-c2ccccc2)cs1	-0.14% (inactive)
Cn1nc(C(=O)Nc2sccc2C(N)=O)ccc1=O	-1.96% (inactive)
COc1ccc2oc(=O)c(C(=O)N3CCN(c4ccccc4C)CC3)cc2c1	-3.36% (inactive)
N#C/C(=C\c1sc(N2CCOCC2)nc1-c1ccccc1)C(=O)Nc1cccc2ccccc12	49.2% (inactive)
O=C(N/N=C/c1sc(N2CCOCC2)nc1-c1ccccc1)c1ccccc1F	-7.96% (inactive)
